PubChem BioAssay AID1903 (Southern Research Specialized Biocontainment Screening …, 2009)
Among all 310,000 compounds or so, about 1,200 (0.39%) were called active. Not all results are given here. Entries with a potency or affinity are not part of this list. A number with no mark means an inactive call. No rule for the calls is given here.

biological target: Large T antigen (Simian virus 40) (UniProt P03070); experiment: TAg ATPase/helicase activity blockers – biochemical (AID 1903); conditions: SV40 large T antigen ATPase/helicase inhibition assay; at 20 µM; stronger effect = higher value
Sequence (P03070 whole entry, looked up): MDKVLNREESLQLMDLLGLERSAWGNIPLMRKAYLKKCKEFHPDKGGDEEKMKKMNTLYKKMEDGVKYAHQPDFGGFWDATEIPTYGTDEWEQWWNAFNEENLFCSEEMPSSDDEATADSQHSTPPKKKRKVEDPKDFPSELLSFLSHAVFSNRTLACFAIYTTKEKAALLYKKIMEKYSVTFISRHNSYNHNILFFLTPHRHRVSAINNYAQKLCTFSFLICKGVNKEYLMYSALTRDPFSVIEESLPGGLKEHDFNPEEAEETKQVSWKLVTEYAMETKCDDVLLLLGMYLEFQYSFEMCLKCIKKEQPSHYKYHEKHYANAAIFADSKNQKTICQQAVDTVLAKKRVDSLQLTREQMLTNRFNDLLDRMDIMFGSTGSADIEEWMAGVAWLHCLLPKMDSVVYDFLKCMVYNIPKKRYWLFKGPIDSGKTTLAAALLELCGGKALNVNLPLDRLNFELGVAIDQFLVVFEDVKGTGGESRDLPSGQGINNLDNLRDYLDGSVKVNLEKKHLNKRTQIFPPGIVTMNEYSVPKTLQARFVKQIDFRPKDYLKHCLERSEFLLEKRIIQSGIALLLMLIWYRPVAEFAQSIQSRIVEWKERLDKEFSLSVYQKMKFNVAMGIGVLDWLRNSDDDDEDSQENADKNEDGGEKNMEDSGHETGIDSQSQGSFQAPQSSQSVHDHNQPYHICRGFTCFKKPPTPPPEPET

Structure (SMILES) | inhibition
CCCCc1c(C(=O)O)cc(OC)cc1C(=O)O | 12.1%
O=C(CSc1nc(O)cc(=O)n1-c1ccc(Cl)c(Cl)c1)Nc1ccc(Cl)cc1Cl | 28.9%
Cn1nccc1C(=O)N1CCC(Cc2ccccc2)CC1 | 11.7%
COC(=O)CC1C(=O)NCCN1C(=O)Nc1ccc(Cl)c(Cl)c1 (centres undefined) | 4.47%
CCC(C)NC(=O)CCc1c(C)nc2c(c(C)nn2-c2ccccc2)c1C (centres undefined) | 6.67%
CC(=O)c1c(C)oc2ccc(N(C(C)=O)S(=O)(=O)c3cccc4cccnc34)cc12 | 10.6%
FC(F)(F)c1ccc(Cl)c(NC2=NCCCCC2)c1 | 7.53%
CC(C)OC(=O)C(C(=O)C(F)(F)F)c1cc(NS(=O)(=O)c2ccc3ccccc3c2)c2ccccc2c1O (centres undefined) | 15.1%
CCOc1cc(/C=N\n2nnnc2N)ccc1O | 33.9%
CCOc1ccc(/C=N/n2nnnc2N)cc1OCC | 5.4%
COc1cc(/C=N/n2nnnc2N)ccc1OC(C)=O | 12.9%
COc1ccc(/C=N/n2nnnc2N)cc1OC | 11.7%
O=C(NCc1ccccn1)c1ccc(Cl)c(S(=O)(=O)N2CCCCC2)c1 | 6.41%
COc1ccc(CNC(=O)C2CCN(S(=O)(=O)N3CCCCC3)CC2)cc1 | 7.96%
NC(=O)c1cc(S(=O)(=O)N2CCN(c3ccc([N+](=O)[O-])cc3)CC2)cs1 | 14.4%
CCOC(=O)c1cnc2cc(F)c(F)cc2c1N1CCOCC1 | 0.2%
O=C(COc1c(Cl)cc(Cl)cc1Cl)c1ccc(Cl)cc1 | 2.07%
CC(=O)Nc1ccc(NS(=O)(=O)c2ccc3c(c2)oc(=O)n3C)cc1 | 10.1%
Cc1ccc(NS(=O)(=O)c2ccc3c(c2)oc(=O)n3C)cc1 | 6.64%
Cc1ccc(NC(=O)CN2C(=O)c3ccccc3S2(=O)=O)c(C)c1 | 10.7%
CCCNC(=O)C(=O)Nc1ccc(N(C)C)cc1 | 18.4%
CN(C)c1ccc(C(=O)NCC2CCCO2)cc1 (centres undefined) | 5.69%
CN(C)c1ccc(CNCC2CCCO2)cc1 (centres undefined) | 7.34%
COCC(=O)Nc1ccc(N(C)C)cc1 | 33.7%
CC1CCN(C(=O)Cn2c(=O)n(CCCC(=O)NCc3ccco3)c(=O)c3sccc32)CC1 | 8.64%

Structure (SMILES) | inhibition
O=C(Nc1ccccc1C(=O)Nc1ccccc1)c1cccs1 | 5.41%
Cc1c(C(=O)Nc2cc(S(=O)(=O)N3CCOCC3)ccc2N2CCOCC2)oc2ccccc12 | 0.37%
CCC(CC)C(=O)Nc1nnc(S(=O)(=O)N(CC)c2ccc(OC)cc2)s1 | 3.96%
Cc1ccc(S(=O)(=O)N2CCOCC2)cc1C(=O)c1nccn1C | 8.29%
CC1=C/C(=N\OS(=O)(=O)c2ccccc2)C=CC1=O | 26.7%
Cc1ccc(S(=O)(=O)ON=C2CCN(S(=O)(=O)c3ccccc3)CC2)cc1 | 1.39%
CCc1nnc(NC(=O)CSc2nnc(Cc3cc(=O)[nH]c(=O)[nH]3)n2-c2ccc(OC)cc2)s1 | 3.92%
NC(=NCCc1c[nH]c2ccccc12)NS(=O)(=O)c1ccc(F)cc1 | -1.17%
CCCNCc1cc(OC)c(OCC(=O)NCCc2ccccc2)cc1Br | 6.19%
COc1cccc(NC(=S)N2CCCC2c2ccc(OC)c(OC)c2)c1 (centres undefined) | 12.4%
CCn1nc(C(=O)OCc2cccc(S(=O)(=O)N(C)C)c2)c2ccccc2c1=O | 8.67%
O=C(O)c1ccccc1NS(=O)(=O)c1cccc(C(F)(F)F)c1 | 9.6%
Cc1ccc(-c2nn(C)c(=O)c3ccccc23)cc1S(=O)(=O)N1CCCC1 | 0.12%
O=c1c2ccccc2sn1-c1ccc(S(=O)(=O)N2CCCC2)cc1 | 9.42%
O=C(O)c1ccccc1NS(=O)(=O)c1ccc2ccccc2c1 | -0.61%
CN(C)S(=O)(=O)c1cccc(N2C(=O)CC3(CCCCC3)CC2=O)c1 | 7.26%
CC(C)=CCc1c(O)ccc2c1OC(c1ccc(O)c(O)c1)CC2=O (centres undefined) | 17%
O=C1CC(c2ccc(O)c(O)c2)Oc2cc(O)cc(O)c21 (centres undefined) | 45.5%
Cc1ccc(OCCCCN2CCC(C)CC2)c(Br)c1 | 3.72%
O=C1/C(=C\c2ccc(Br)o2)Cc2ccccc21 | 6.99%
Cc1ccc(C=C2C(=O)c3ccccc3C2=O)o1 | 12.7%
O=C(COc1ccc(F)cc1F)N1CCCCCCC1 | 1.37%
Oc1cccc(NC(=S)Nc2ccccc2)c1 | 21.3%
Cc1cccc(OCC(=O)Nc2ccc(N3CCCC3)cc2)c1C | -18.4%
COc1ccc(NC(=S)NC(=O)c2ccccc2Cl)cc1 | 9.58%

Structure (SMILES) | inhibition
O=C(NC(=S)Nc1ccc(Cl)cc1)c1cncc(Br)c1 | 10.2%
O=C(NC(=S)Nc1ccccc1O)c1ccccc1Cl | 13.8%
O=C(O)c1ccc(NC(=S)NC(=O)c2cncc(Br)c2)cc1 | 13.1%
CCOc1ccc(-c2ccc3nnc(SCC(=O)NCC4CCCO4)n3n2)cc1 (centres undefined) | 20.9%
c1ccc2cc(Cn3ccnc3)ccc2c1 | 5.43%
C/C(=N\NC(=O)COc1ccc(C)cc1[N+](=O)[O-])c1cccs1 | 15%
N#Cc1ccc(CSc2nc(N)cc(N)n2)cc1 | -0.44%
CCOCCCn1c(=O)c2ccccc2n2c(=S)[nH]nc12 | 31.1%
CC(C)CCn1c(=O)c2ccccc2n2c(CCl)nnc12 | 12.5%
CC(C)CCn1c(=O)c2ccccc2n2c(CN3CCCC3)nnc12 | 15.1%
Cn1c(=O)c2ccccc2n2c(=S)[nH]nc12 | 1.39%
O=C(Nc1ccc(S(=O)(=O)Nc2ncccn2)cc1)c1cnc(Cl)c(Cl)c1 | 24.8%
Cc1ccn(CCC(=O)Nc2ccc(-c3ccno3)cc2)n1 | 10.3%
C=C(c1cccc2ccccc12)P(=O)(O)O | 8.15%
CCOC(=O)c1c(NC(=O)COC(=O)c2nc(Cl)ccc2Cl)sc(C(=O)N(C)C)c1C | 3.76%
Cc1ccc(NC(=O)c2ccc(COc3ccccc3)o2)nc1 | -5.11%
Fc1ccc(Nc2nc(-c3cccnc3)cs2)cc1 | 6.02%
CCN(CC)c1ccc(Nc2nc(-c3cccnc3)cs2)cc1 | 20.5%
Cc1nc2ncccn2c1-c1csc(Nc2ccccc2)n1 | 16.1%
Cc1ccc(Nc2nc(-c3c(C)nc4ncccn34)cs2)cc1 | 17.2%
O=S(=O)(c1cccs1)N1CCC2(CC1)OCCN2S(=O)(=O)c1ccccc1 | 11.8%
CN(Cc1c(C(=O)N/N=C/c2ccccc2)nnn1-c1nonc1N)c1ccccc1 | -1.98%
Cc1c(C(=O)N2CC(C)OC(C)C2)[nH]c2ccc(Br)cc12 (centres undefined) | 0.93%
CCOC(=O)C(NCc1ccc(OC)cc1)(NC(C)=O)C(F)(F)F (centres undefined) | 0.08%
O=Cc1ccccc1OCCOc1ccc([N+](=O)[O-])cc1 | 26.7%

Structure (SMILES) | inhibition
O=C1NC(=O)/C(=C\c2ccccc2OCc2ccc([N+](=O)[O-])cc2)N1 | 16%
C=CCn1c(-c2cccc(Cl)c2)n[nH]c1=S | 4.07%
CCCCCC(=O)NNC(=S)NC(C)=O | 7.61%
CCOc1ccc(C(=O)CN2CCN(S(=O)(=O)c3ccc(F)cc3)CC2)cc1 | 6.42%
COc1cc(NC(=O)CN2CCN(S(=O)(=O)c3ccc(C(C)C)cc3)CC2)cc(OC)c1 | 4.71%
Cc1ccc(S(=O)(=O)N2CCN(Cc3cc(C(C)C)ccc3O)CC2)cc1 | -1.91%
CC(C)(C)C(=O)CN1CCN(S(=O)(=O)c2ccc(F)cc2)CC1 | 1.15%
Cc1ccc(C)c(NC(=O)CN(C)C(=O)c2cc3c(s2)CCCCC3)c1 | 17%
C=CCNC(=O)COCc1cc(-c2ccc3c(c2)OCO3)on1 | 7.76%
CN(C)C(=O)CSc1nnc(-c2ccc(S(=O)(=O)N3CCCC3)cc2)n1C | -1.24%
C/C(=N/OC(=O)CC(C)C)c1cc(-c2ccc(Cl)cc2)no1 | 4.31%
O=C(CCN1CCOCC1)N/N=C/c1cc([N+](=O)[O-])ccc1OC(F)F | 5.27%
Cc1ccccc1-c1nnn(CC(=O)N2CCN(C(=O)c3ccco3)CC2)n1 | 14.3%
CCCOc1ccc(C(=O)Nn2c(C)nc3ccccc3c2=O)cc1 | 1.86%
Nc1ncnc(N)c1N=Nc1ccccc1 | 8.05%
Nc1ncc(Br)cc1N=Cc1ccccc1 | 9.46%
C=CCN(C(=O)c1ccccc1)c1ccc(OC)cc1 | -2.78%
O=C(c1ccco1)N1CCN(C(=O)c2cc(-c3ccc(F)cc3)no2)CC1 | 8.37%
CC(C)CNC(=O)c1cc(-c2ccc3c(c2)OCO3)on1 | 4.96%
COc1ccc2c(c1)S(=O)(=O)c1ccccc1N2 | 1.87%
Cc1nc(SCC(=O)N2c3ccccc3Sc3ccccc32)n[nH]1 | 12.6%
O=C(CSc1nnc(-c2ccccc2)n1-c1ccccc1)N1c2ccccc2Sc2ccccc21 | 4.91%
O=C(O)CCc1ccc(S(=O)(=O)Nc2ccccc2C(=O)NCCc2ccccc2)cc1 | 6.21%
CCOC(=O)C(CN1CCCC1)c1ccccc1 (centres undefined) | 6.65%
